Bioassay records: PubChem BioAssay, National Center for Advancing Translational Sciences (NCATS)
A selection: hits, their analogues and other compounds. The true share with any hit is near 21%.
Pf growth 96h: P. falciparum growth inhibition at 96 hour, primary screen for plastid delayed-death inhibitors | P. falciparum luciferase reporter growth, 96 h | Potency, µM (top dose mostly 28.7 µM), for inactives: at the top dose activity change, negative = inhibition, most hits filed as inhibitors | actives 6.9% (n = 320,000); active means well fitted inhibition curve with a large enough effect; inconclusive means small, poorly fitted or top-dose-only effect, or another doubt; inactive means no such curve, though single readings can be large or run the other way; further: potency means the concentration at half of the fitted maximal effect; on the % scale 0 is the no-effect control and ±100 the full control effect
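Readout is luminescence from an integrated firefly luciferase in P. falciparum. Red cells, 2% hematocrit and 0.05% parasitemia final, were cultured with compound through two parasite generations (96 hours) at 37 C, 5% CO2.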
SARS PLP yeast: blocks SARS-CoV papain-like protease in a yeast assay | actives 0.19% (n = 330,000) | S. cerevisiae expressing SARS-CoV PLpro, growth rescue | Potency, µM (titrated, usually from 32.9 µM), for inactives: at the top dose activity, positive = growth rescue, most hits filed as activators | AID 485353; further: potency means the concentration at half of the fitted maximal effect; 0% is about no effect; nearly all actives have a fitted effect of over 55% in size
Pf growth 48h: P. falciparum growth inhibition at 48 hours (one generation). P. falciparum luciferase growth in erythrocytes, 48 h. actives 5.9% (n = 310,000). Potency, µM (series often up to 28.7 µM), for the others: at the top dose activity change, negative = inhibition, most hits filed as inhibitors. AID 504832; active means well fitted inhibition curve with a large enough effect; inconclusive means small, poorly fitted or top-dose-only effect, or another doubt; inactive means no such curve, though single readings can be large or run the other way; further: potency means the concentration at half of the fitted maximal effect; on the % scale 0 is the no-effect control and ±100 the full control effect
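Growth was read as firefly luciferase luminescence after a 48 h, 37 C, 5% CO2 exposure of compounds to reporter-bearing P. falciparum cultures (0.1% parasitemia, 2% hematocrit final) in Albumax-supplemented RPMI 1640.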
NS1 function inh: inhibitors of influenza NS1 protein function; AID 2326; Potency, µM (doses to about 46.1 µM), without a hit: at the top dose activity, positive = more growth; actives 0.4% (n = 270,000); further: potency means the concentration at half of the fitted maximal effect; actives are rising curves; nearly all actives have a fitted effect of over 50% in size
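S. cerevisiae expressing influenza A NS1, grown in glucose, washed, then diluted 1:100 into pH 6.0 -URA galactose medium with 23 nl compound. Growth recovery read as OD600; NS1-free strain serves as control.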
Shiga inhibitor: blocks Shiga toxin action in Vero cells | inhibition, % at 38.7 µM | AID 2315 | Vero cells, Shiga toxin protein synthesis inhibition reporter | actives 9.2% (n = 290,000); in the data active means inhibition mostly above about 28%, no sharp cut-off; inactive means mostly below about 43%; further: 0% is about no effect
Cycloheximide cs: counter-screen hit for Shiga toxin inhibitors, cycloheximide | max response, % | cell reporter, cycloheximide protein synthesis inhibition counterscreen | actives 12% (n = 300,000) | AID 2314; in the data active means max response mostly above about 13%, no sharp cut-off; inactive means mostly below about 14%; further: read at 38.3 µM for the half of the compounds with a filed dose; 0% is about no effect
Starred values were filed as active, the others as inactive; i = inactive; u = inconclusive; x = no result shown; [ ] = dose if it differs, or a comment. Unless noted, the call rests on the fitted dose curve.

SMILES | Pf growth 96h | SARS PLP yeast | Pf growth 48h | NS1 function inh | Shiga inhibitor | Cycloheximide cs
Cc1cc(C(=O)NNC(=O)Nc2ccc(Cl)cc2)no1 | 4% | 3% | 3% | 0% | 17 | 0
COc1ccccc1-c1nc(-c2ccc(Br)cc2)no1 | 232% | 3% | x | -4% | 25 | 30*
Cc1ccc(NC(=O)CCNC(=O)c2ccco2)cc1Cl | -10% | 2% | -14% | -6% | -2 | -1
O=C(c1cc2cc(C(F)(F)F)ccc2s1)N1CCOCC1 | 33% | -3% | 34% | x | 84* | 36*
NNC(=O)c1cccc(COc2cccc(Br)c2)c1 | i | -5% | 168% | 25% | 74* | 32*
CNC(=O)C1CCN(S(=O)(=O)c2c(C)noc2/C=C/c2ccc(OC)cc2)CC1 | -5% | 2% | u | 8% | 1 | -2
COc1ccc(Nc2nc(N)nc(CSc3nccc(C)n3)n2)cc1 | 5.2µM* | 1% | 16% | -1% | 76* | 16*
COc1ccc(N(CC(=O)NCCSC2CCCCC2)S(=O)(=O)c2ccccc2)cc1OC | u | 5% | 13µM* | 8% | 20 | -1
COc1ncnc(OC)c1S(=O)(=O)NCc1ccccc1 | -6% | 1% | -14% | 0% | -2 | -8
CCOC(=O)C1(CCOc2ccccc2)CCN(CCCn2cccn2)CC1 | u | 0% | u | -2% | 3 | -1
O=C(/C=C/c1cccc([N+](=O)[O-])c1)NC(=S)Nc1ccc(CN2CCOCC2)cc1 | -26% | 3% | 12% | -2% | -3 | -1
Cc1ccccc1N1C(=O)CC(N2CCN(C(=O)c3ccco3)CC2)C1=O (stereo not drawn) | -16% | -1% | 9% | -10% | -9 | 8
Nc1nc(CCOc2ccc(F)cc2)cs1 | 137% | 0% | 204% | x | 154* | 33*
CCN1CCN(C(=S)Nc2ccc(Cl)cc2Cl)CC1 | 56% | -2% | x | 3% | 26 | 25*
Cc1ccc(NC(=S)N2CCCC2)cc1 | -7% | 0% | 40% | -1% | 77* | 27*
COc1ccccc1N/C(=N/S(=O)(=O)c1ccc(C)cc1)c1ccc(Cl)cc1 | u | -27% | u | -7% | 34 | 3
NC(=O)c1ccsc1NC(=O)c1ccc(S(=O)(=O)N2CCCc3ccccc32)cc1 | 10µM* | -31% | u | u | 7 | 3
CC(C)(C)NC(=O)[C@H]1CN(Cc2cccnc2)CCN1C[C@@H](O)C[C@@H](Cc1ccccc1)C(=O)N[C@H]1c2ccccc2C[C@H]1O | -17% | x | 11µM* | x | -9 | -4
COc1ccc(CCN(C)C2CCCN(C(=O)CCC(F)(F)F)C2)cc1OC (stereo not drawn) | u | -3% | -19% | 2% | -21 | -2
CC(NC(=O)Cc1cccs1)C(c1cccs1)N1CCOCC1 (stereo not drawn) | x | -16% | 13µM* | 4% | 14 | -1
CC(=O)Nc1ccc(/C=C2\CCc3ccccc3C2=O)cc1 | 19% | -5% | 76% | -3% | -4 | 23
COc1cc2c(cc1OC)C(c1cc3cccc(C)c3[nH]c1=O)N(C(=O)c1ccco1)CC2 (stereo not drawn) | -6% | 1% | 12µM* | 20% | 10 | 2
O=C(CCn1nc(-c2ccc(Cl)cc2)c2ccccc2c1=O)NN1CCOCC1 | u | 0% | u | 6% | 1 | -1
Cc1cc(=O)oc2cc(OC(C)C(=O)NC3CCN(Cc4ccccc4)CC3)ccc12 (stereo not drawn) | -1% | -3% | u | -5% | 1 | 22*
COc1ccc(CNC(=O)Cn2nnc(-c3ccc(NC(=O)C4CCCCC4)cc3)n2)cc1 | 208% | 17% | 62% | 8% | 23 | 21*
SMILES | Pf growth 96h | SARS PLP yeast | Pf growth 48h | NS1 function inh | Shiga inhibitor | Cycloheximide cs
CCc1ccc(OCCCCN(C)Cc2ccccc2)cc1 | 13µM* | -2% | -2% | -13% | x | -2
CC(=O)SC(C)CC(=O)NCc1ccccc1 (stereo not drawn) | 32% | -1% | x | 2% | -6 | 11
COc1ccccc1N1CCN(C(=O)/C=C/c2cccs2)CC1 | 11% | 3% | u | -8% | 54* | 18*
CCOC(=O)C(=O)N1CCC(C(=O)OCC)CC1 | 14% | 1% | -11% | 7% | 29 | 28*
O=C(Nc1ccncc1)c1cc2ccccc2cc1O | 8.3µM* | -23% | u | x | x | x
CCOC(=O)NC(=O)/C(C#N)=C\Nc1ccc(Cl)cc1Cl | 92% | 0% | 83% | x | 26 | 32*
CN(C)C(=O)Oc1ccc(OCc2nc3ccccc3[nH]2)cc1 | 120% | -61% | 104% | -4% | 35* | 24*
O=C(CSc1nnc(-c2ccccc2F)o1)NC(=O)Cc1ccccc1 | 36% | 3% | 21% | x | x | x
Cc1ccc(C)c(/C=C2\CCn3c2nc2cc(C(=O)O)ccc2c3=O)c1 | 1% | 2% | x | 2% | 6 | -2
COc1ccc(CCC(=O)Nc2ccc(-c3noc(-c4ccc(OC)c(OC)c4)n3)cc2)cc1 | -17% | 1% | u | -5% | 14 | 11
Cc1ccc(NC(=S)N(Cc2ccco2)C2CCN(C(C)C)CC2)cc1 | u | 23% | u | 4% | -3 | 12
COc1cc(/C=N/NC(=O)c2ccc3c(c2)OCO3)ccc1O | -25% | 1% | 112% | u | 81* | 63*
O=C(NCc1ccc(F)cc1)C1CCCN1C(=O)Nc1ccccc1 (stereo not drawn) | u | 0% | 20% | -3% | -10 | 0
Cc1nn(CC(=O)N/N=C/c2ccc3c(c2)OCO3)c(C)c1Br | 0% | 0% | -9% | 11% | -4 | -2
O=C(Nc1ccccc1)n1ccc(-c2ccc(-n3ccnc3)cc2)n1 | 84% | -4% | 133% | x | 40* | 43*
O=C(O)CSCC(=O)N1CCN(Cc2ccc3c(c2)OCO3)CC1 | 0% | -2% | -4% | -4% | -1 | 3
CN(C)/C=N/c1c(C#N)cnn1-c1ncnc2sc(-c3ccccc3)cc12 | 10µM* | -14% | u | -7% | -16 | -6
COc1cccc(-c2nc(-c3ccncc3)no2)c1 | 220% | 0% | 98% | -2% | 121* | 35*
O=C(COc1ccc2ccccc2c1)NN1C(=O)c2ccccc2C1=O | u | -2% | -1% | 4% | -2 | 1
Cc1ccc2c(c1)C(=O)CC(c1ccc3c(c1)OCCO3)O2 (stereo not drawn) | -1% | -4% | -5% | -4% | 64* | 41*
CCN1C(=O)[C@H]2[C@@H](c3ccc(-c4cc(C(C)=O)cs4)cc3)N[C@@](Cc3ccccc3)(C(=O)OC)[C@H]2C1=O | x | -5% | x | x | x | x
C/C(=N\NC(=O)Nc1ccccc1)c1ccc2ccccc2c1 | -7% | -11% | -10% | 19% | -13 | 2
N#C/C(=C\c1ccc([N+](=O)[O-])o1)c1nc2ccccc2[nH]1 | -11% | -111% | 14% | -28% | 48 | 17*
CCNS(=O)(=O)c1ccc2nc(NC(=O)c3cccnc3)sc2c1 | x | 2% | 1% | 13% | 84* | 33*
CC(C)(C[C@@]1(C)NC(=O)NC1=O)OCc1ccccc1 | x | x | x | 0% | x | x
COc1cc(-n2c(C)nc3cccnc32)c(Cl)cc1C(=O)O | u | 2% | 10% | -1% | 44 | 20*
Cc1cc(-c2cc(-c3ccccc3)on2)nc(NC2CCCC2)n1 | u | -16% | u | -33% | 34* | 21
Cc1cc(NCCCn2ccnc2)n2nc(C)c(-c3ccc(Cl)cc3)c2n1 | 2% | 16% | x | -2% | 36 | 26*
